Compound activity as filed in PubChem BioAssay.
This excerpt belongs to a sample that is enriched for hits.
CHX counter: affects cycloheximide protein synthesis inhibition readout, counter-screen. cell reporter, cycloheximide protein synthesis inhibition counterscreen. max response, %. 12% of 300,000 active. AID 2314; in the data active = max response mostly above about 13%, no sharp cut-off; inactive = mostly below about 14%; note: read at 38.3 µM for the half of the compounds with a filed dose; 0% is about no effect
AmpC detergent: inhibitors of E. coli AmpC beta-lactamase with detergent; P00811; AmpC hydrolysis of nitrocefin, absorbance 480 nm, 0.01% Triton; Potency, µM (series often up to 114 µM), for the others: top-dose activity change, negative = inhibition, actives largely listed as inhibitors; 0.041% of 370,000 active;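 note: potency is the fitted concentration of half-maximal effect; 0% = no-compound wells and -100% = no-enzyme wells; nearly all actives have a fitted effect of over 25% in size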
Target sequence (P00811 whole entry, looked up): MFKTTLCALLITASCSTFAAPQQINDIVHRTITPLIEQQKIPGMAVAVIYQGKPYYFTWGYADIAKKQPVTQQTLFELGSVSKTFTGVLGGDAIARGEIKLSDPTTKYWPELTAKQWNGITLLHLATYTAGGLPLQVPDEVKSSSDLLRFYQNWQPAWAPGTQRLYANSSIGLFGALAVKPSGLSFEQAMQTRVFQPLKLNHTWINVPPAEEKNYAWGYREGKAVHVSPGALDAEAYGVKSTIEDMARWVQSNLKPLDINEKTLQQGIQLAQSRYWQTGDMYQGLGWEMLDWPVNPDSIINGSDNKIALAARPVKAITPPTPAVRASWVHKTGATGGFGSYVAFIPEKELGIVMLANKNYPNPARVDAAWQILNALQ
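20 mM phosphate pH 7.0 + 0.01% (detergent screen) or 0.0001% Triton X-100; 5.3 nM AmpC reagent; cpd preinc 15 min RT; nitrocefin (800 uM stock) to start; A480 q20 s × 4 min; Activity was normalised to no-enzyme and no-compound control wells.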
AmpC inh no detg: AmpC beta-lactamase inhibition without detergent | P00811 | AmpC nitrocefin hydrolysis, absorbance 480 nm, 0.0001% Triton | Potency, µM (titrated, usually from 57.1 µM), for the others: at the highest dose activity change, negative = inhibition, actives largely listed as inhibitors | 0.52% of 330,000 active | AID 485341;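 note: potency is the fitted concentration of half-maximal effect; plate controls were no compound for no effect and no enzyme for full effect; nearly all actives have a fitted effect of over 20% in size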
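AmpC (5.3 nM in the dispensed reagent) in 20 mM phosphate pH 7.0 with 0.01% (detergent screen) or 0.0001% Triton X-100 was preincubated with compounds for 15 min at room temperature. Nitrocefin was then added from an 800 uM solution, and hydrolysis was followed at 480 nm.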
AMA1 RON2 block: inhibitors of Plasmodium falciparum AMA1-RON2 interaction. 0.2% of 360,000 active. AlphaScreen AMA1-biotinylated RON2 peptide binding. Potency, µM (series often up to 58.2 µM), for the others: at the highest dose activity change, negative = inhibition, usual class: inhibitors;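 note: potency is the fitted concentration of half-maximal effect; 0% = vehicle wells and -100% = peptide control; nearly all actives have a fitted effect of over 45% in size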
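AMA1 (3D7) with his tag at 25 nM final met compounds first, then biotinylated RON2 peptide at 25 nM; detection used donor plus acceptor beads, 10 µg/mL apiece, read by AlphaScreen after 30 min at room temperature.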
Shiga inhibitor: inhibitors of Shiga toxin in Vero cells | Vero cells, Shiga toxin protein synthesis inhibition reporter | inhibition, % at 38.7 µM | 9.2% of 290,000 active | AID 2315; in the data active = inhibition mostly above about 28%, no sharp cut-off; inactive = mostly below about 43%; note: 0% is about no effect
SARS PLP yeast: blocks SARS-CoV papain-like protease in a yeast assay; 0.19% of 330,000 active; S. cerevisiae expressing SARS-CoV PLpro, growth rescue; Potency, µM (highest dose often 32.9 µM), for the others: top-dose activity, positive = growth rescue, most hits filed as activators; calls by dose curve; note: potency is the fitted concentration of half-maximal effect; 0% is about no effect; nearly all actives have a fitted effect of over 55% in size
Starred values were filed as active, the others as inactive; ? = inconclusive; . = no result given; [ ] = remark or other dose. Unless noted, calls come from the whole dose curve; as a rule, active = well fitted curve in the direction sought with a large enough effect; inconclusive = small, poorly fitted or top-dose-only effect, or another doubt; inactive = no such curve, though single readings can be large; an effect the other way counts as inactive or inconclusive.

SMILES	CHX counter	AmpC detergent	AmpC inh no detg	AMA1 RON2 block	Shiga inhibitor	SARS PLP yeast
Cc1ccc(S(=O)(=O)n2nccc2-c2c(-c3ccccc3)noc2C)cc1	1	1%	-16%	-19%	-5	0%
CCCOc1ccc(C(=O)CCC(=O)OCC(=O)N2CC(=O)Nc3ccccc32)cc1	32*	?	1%	-6%	-7	-5%
Cc1c(NC(=O)Cn2nc(C(=O)O)c3ccccc3c2=O)c(=O)n(-c2ccccc2)n1C	1	?	3%	10%	-6	-8%
Cc1cc(C=C2C(=O)NC(=S)NC2=O)c(C)n1-c1ccc2c(c1)OCO2	39*	-14%	-44%	-3%	24*	-10%
O=C(Nc1ccccc1)c1cccc(N2C(=O)C3C4C=CC(C4)C3C2=O)c1 (stereo not given)	19*	-10%	-14%	-5%	29	-3%
N/C(=N\c1nc2ccccc2o1)NC(=O)c1cccc(Br)c1	35	-6%	-10%	37%	1	0%
S=C(Nc1ccc(Cl)cc1)NC1CCCCC1	41*	6%	-33%	-13%	68*	-3%
Cc1ccc2occ(CN3CCN(c4ccccc4)CC3)c(=O)c2c1	3	?	0%	-8%	8	0%
S=C(NCC1CC1)N/N=C/c1ccccc1Cl	3	3%	-41%	35%	26*	0%
COc1cc(C(=O)NCC2CCCO2)ccc1OCc1ccccc1 (stereo not given)	6	3%	45%	5%	10	2%
CCN1CCc2c(sc(NC(=S)NC(=O)c3ccc(Cl)cc3)c2C(N)=O)C1	-2	6%	42%	53%	5	1%
Cc1cccc(NC(=O)c2ccc([N+](=O)[O-])cc2Cl)n1	7	-6%	-35%	-11%	-8	-10%
Cc1c(C(=O)O)cccc1-c1ccc(/C=N/n2cnnc2)o1	28*	-3%	-8%	-11%	38	-1%
COC(=O)c1ccc(/C=N/NC(=S)NCCN2CCOCC2)cc1	4	0%	-21%	35%	6	-4%
CC(=O)Nc1cccc(NC(=O)Nc2ccc(C)c(Cl)c2)c1	30*	1%	-26%	15%	48*	-1%
CC(=O)c1sc(Nc2nc3ccc(F)cc3s2)nc1C	52*	-14%	49%	92%	97*	-15%
Cc1nc2sccn2c(=O)c1S(=O)(=O)NCC(C)c1ccccc1 (stereo not given)	3	-7%	-1%	-3%	-5	0%
COc1ccc(-c2cc(-c3ccccc3O)[nH]n2)cc1	55*	-1%	-12%	-2%	71*	-29%
CC1=NN(C(N)=S)C(=O)C1N=Nc1ccc(Cl)cc1Cl (stereo not given)	25*	-10%	-21%	150%	77*	-21%
c1cc2c(cc1Nc1nc(-c3ccc4c(c3)OCO4)cs1)OCCO2	64*	-3%	-20%	-5%	78*	1%
O=C(CCC1CCCN(C(=O)c2ccc3cc[nH]c3c2)C1)NCc1ccc(F)c(F)c1 (stereo not given)	29*	5%	84%	3%	30*	0%
Cc1cc(C(=O)CSc2nncs2)c(C)n1Cc1ccco1	38*	7%	-24%	22µM*	109*	1%
O=C(Cc1ccccc1[N+](=O)[O-])Nc1ccc2c(c1)OCCO2	55*	3%	-7%	0%	89*	8%
O=Cc1cn(-c2ccccc2)nc1-c1ccc2c(c1)OCCO2	57*	1%	-28%	-6%	99*	-55%
COc1ccc(C(=O)Nc2ccc3ncccc3c2)cc1	12	-9%	-31%	5%	-11	-11%
SMILES	CHX counter	AmpC detergent	AmpC inh no detg	AMA1 RON2 block	Shiga inhibitor	SARS PLP yeast
COC(=O)c1ccc(NC(=O)C2C3C=CC(O3)C2C(=O)O)cc1 (stereo not given)	20*	?	-12%	-4%	30*	-30%
Cc1ccc(NC(=O)c2ccc(C)cc2)cc1	.	-5%	-10%	9%	.	4%
COC(CNC(=O)c1ccc(CS(=O)(=O)c2ccc(C)cc2)o1)OC	-3	-1%	0%	14%	-5	-2%
COCCN(C(=O)COC(=O)c1ccccc1Nc1ccccc1)c1c(N)n(Cc2ccccc2)c(=O)[nH]c1=O	.	-12%	?	-8%	.	-3%
C=C1SC(=Nc2ccccc2Cl)N(C(=O)c2sc3ccccc3c2Cl)C1(C)C	50*	11%	-11%	-13%	99*	-4%
C=CCn1c(C)cc(C(=O)CN2C(=O)c3ccccc3S2(=O)=O)c1C	.	-9%	-31%	33%[11.6 µM]	.	-4%
Cc1ccc(NC(=O)CSc2nc(NS(=O)(=O)c3ccc(C)cc3)cc(=O)[nH]2)cc1	-2	?	-14%	-4%	-7	-4%
CC(C)(C)c1cc(C(=O)N/N=C/c2ccncc2)n[nH]1	-2	4%	3%	21%	-19	-3%
Cc1ccc(C)c(N(C)C(=O)Cc2c(C(=O)O)[nH]c3ccc(Cl)cc23)c1	.	8%	.	.	.	.
COc1ccc2c(c1)-c1nc(NC(=O)c3cccc(Br)c3)sc1CC2	.	22%	.	.	.	.
CCCCNC(=O)c1cc(-c2ccccc2)sc1N	.	.	.	44%	.	.
CC(c1ccon1)N(C)Cc1cn[nH]c1-c1ccc(-c2ccccc2)cc1 (stereo not given)	15	0%	28%	-1%	73*	-2%
COc1ccc2c(c1)Cc1sc(NC(=O)c3ccco3)nc1-2	74*	-2%	1%	0%	62*	-9%
Cc1cccc(/C=C2/Sc3ccc(C(=O)NCCN4CCCC4)cc3NC2=O)c1	-2	-11%	112%	-11%	-4	3%
Cc1ccc(C(=O)Nc2ncccc2S(=O)(=O)c2ccccc2)cc1	12*	1%	-15%	10%	66*	-1%
COCCCNC(=O)CC1Oc2ccccc2NC1=O (stereo not given)	-2	?	10µM*	20%	14	2%
O=S(=O)(NCc1cc(-c2ccc(Cl)cc2)no1)c1ccc(Cl)cc1	2	-6%	-28%	-5%	-5	-2%
O=C(NCCc1nc2ccccc2[nH]1)/C(=C/c1ccco1)NC(=O)c1ccccc1Br	-2	-3%	-13%	49%	6	20%
Cc1ccc(S(=O)(=O)n2ccc(-c3ccc(OCc4c(F)cccc4Cl)cc3)n2)cc1	1	?	-34%	-4%	4	9%
CCCN(C(=O)c1cc(Cl)nc2ccccc12)c1c(N)n(Cc2ccccc2)c(=O)[nH]c1=O	.	-8%	-26%	23%	.	0%
COc1ccc(N(CC(=O)Nc2cc(Cl)ccc2OC)S(=O)(=O)c2c(C)[nH]c(=O)[nH]c2=O)cc1	-2	0%	-32%	-4%	-4	-1%
Cc1nc2ccc(NC(=S)N3CCCC3)cc2nc1C	4	1%	-7%	11%	18	-1%
O=C(Nc1ccc(Cl)cc1)c1cc(-c2cccs2)on1	8.3*	-6%	-25%	6%	-3	10%
